Drawing on PubChem BioAssay (EPA / NIEHS), this text covers outcome and AC50 for three compounds.

The structures appear in SMILES notation. Some structures have more than one record in an assay (separate samples or runs), and their calls can disagree. Active and inactive are the calls of the source. The calls were made as follows: active = hit-call score of the fitted dose curve at least 0.9, where 1 is the maximum; inactive = score below 0.9.

The nature of assay [1]: ATG_GLI_CIS: Attagene CIS-FACTORIAL HepG2 Assay for human Zinc Finger Protein GLI1 (AID 2282945). Conditions: HepG2, Attagene cis-factorial reporter mRNA, GLI element; actives raise or lower the signal. The essentials: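 HepG2 cells transiently transfected with cis-promoter multiplexed reporter units report endogenous transcription factor activity. After 24 h chemical exposure, reporter mRNA was quantified by RT-PCR, 6-FAM labelling, HpaI digestion and capillary electrophoresis, with bidirectional fitting against DMSO.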

Assay [2] is described as follows: ATG_GRE_CIS: Attagene CIS-FACTORIAL HepG2 Assay for human Glucocorticoid Response Elements (GRE) (AID 2282947). Conditions: HepG2 GRE cis-reporter, Attagene multiplex mRNA; actives raise or lower the signal. The essentials: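 HepG2 cells transiently transfected with multiple cis-promoter reporter units measure endogenous TF activity; 24 h compound exposure. Reporter mRNA quantified by RT-PCR, FAM labelling, HpaI digestion and capillary electrophoresis; bidirectional fit vs DMSO baseline.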

The nature of assay [3]: ATG_ISRE_CIS: Attagene CIS-FACTORIAL HepG2 Assay for human Interferon Regulatory Factor 1 (IRF1) binding to an Interferon-Stimulated Response Element (ISRE) (AID 2282948). Conditions: HepG2 ISRE cis-reporter (Attagene), mRNA transcription readout; actives raise or lower the signal. The essentials: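 Transfected HepG2 (multiple reporter transcription units, cis elements) dosed 24 h. RNA → oligo(dT) RT → PCR → 6-FAM primer extension → HpaI → CE. DMSO = negative control/baseline.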

Assay [4] is described as follows: ATG_M_32_CIS: Attagene CIS-FACTORIAL HepG2 Assay for M32 Transcription Factor (Internal Marker) (AID 2282949).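 Also: background control marker of the multiplexed CIS panel rather than a real target.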 As to conditions: HepG2 Attagene cis-factorial M32 reporter, mRNA; actives raise or lower the signal. The essentials:
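Internal background marker read-out: RT-PCR/capillary electrophoresis fluorescence of reporter transcripts from transiently transfected HepG2 cells after 24 h chemical exposure. Activity fitted bidirectionally relative to DMSO negative control.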

Assay [5] is described as follows: ATG_M_06_CIS: Attagene CIS-FACTORIAL HepG2 Assay for M06 Transcription Factor (Internal Marker) (AID 2282950). As to conditions: HepG2 Attagene CIS-FACTORIAL M06 internal marker reporter; actives raise or lower the signal. The essentials: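 Terse: HepG2, transient MRTU transfection (FuGene 6), 24 h dosing; total RNA, oligo(dT) RT, PCR, FAM label, HpaI cut, capillary electrophoresis; bidirectional fit vs DMSO baseline; background-control endpoint.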

Assay [6] deals with Hypoxia-inducible factor 1-alpha (Homo sapiens) (UniProt Q16665). As to the kind of experiment: ATG_HIF1a_CIS: Attagene CIS-FACTORIAL HepG2 Assay for human Hypoxia Inducible Factor 1 (HIF1A) (AID 2282951). As to conditions: HepG2 Attagene cis-factorial HIF1a reporter transcription; actives raise or lower the signal. Summed up: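 Endogenous-TF cis reporter readout, human HepG2 cells, 24 h incubation; mRNA detected via RT-PCR and capillary electrophoresis fluorescence; DMSO-normalised bidirectional fitting.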

The target in assay [7] is Hepatocyte nuclear factor 6 (Homo sapiens) (UniProt Q9UBC0). Kind of assay: ATG_HNF6_CIS: Attagene CIS-FACTORIAL HepG2 Assay for human Hepatocyte Nuclear Factor 6 (HNF6) (AID 2282952). Conditions: HepG2 Attagene cis-factorial HNF6 reporter transcription; actives raise or lower the signal. The essentials:
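HepG2 cells transiently transfected with cis-element-driven multiplexed reporter units measuring endogenous transcription factor activity. After 24 h exposure, reporter mRNA quantified by RT-PCR, FAM-labelled fragments and capillary electrophoresis; bidirectional fitting versus DMSO.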

Assay [8] addresses Heat shock factor protein 1 (Homo sapiens) (UniProt Q00613). Kind of assay: ATG_HSE_CIS: Attagene CIS-FACTORIAL HepG2 Assay for human Heat Shock Transcription Factor 1 (HSE) (AID 2282953). As to conditions: HepG2 HSE cis-reporter, Attagene RNA transcription; actives raise or lower the signal. Summed up:
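Read-out: fluorescence of reporter-specific RT-PCR fragments separated by capillary electrophoresis. HepG2 carrying transfected cis-element reporter units; 24 h dosing; activity fitted in both directions relative to DMSO baseline.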

The nature of assay [9]: ATG_MRE_CIS: Attagene CIS-FACTORIAL HepG2 Assay for human Metal Responsive Element (MRE) (AID 2282954). Conditions: HepG2 MRE cis-reporter transcription, Attagene multiplex; actives raise or lower the signal. The essentials: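 HepG2 cells transiently transfected with multiple cis-element reporter units measure endogenous MTF1-driven transcription. After 24 h compound exposure, reporter mRNA is quantified by RT-PCR with 6-FAM labelling, HpaI digestion and capillary electrophoresis; bidirectional fits versus DMSO.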

Assay [10] in a line: ATG_PBREM_CIS: Attagene CIS-FACTORIAL HepG2 Assay for human Phenobarbital-responsive Enhancer Module (PBREM) (AID 2282955). As to conditions: HepG2 PBREM cis-reporter, Attagene multiplexed transcription; actives raise or lower the signal. The essentials: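 Readout: reporter mRNA, fluorescent RT-PCR fragments separated by capillary electrophoresis. System: HepG2 transiently transfected with cis-regulated reporter units. Exposure: 24 h. Analysis: bidirectional, DMSO baseline.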

Assay [11] concerns the target Paired box protein Pax-6 (Homo sapiens) (UniProt P26367). As to the kind of experiment: ATG_Pax6_CIS: Attagene CIS-FACTORIAL HepG2 Assay for human Paired Box 6 (PAX6) (AID 2282956). Conditions: HepG2 CIS-FACTORIAL PAX6 reporter transcription, RNA readout; actives raise or lower the signal. Summed up:
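Transient MRTU transfection of HepG2 → compound exposure 24 h → TriZol RNA, oligo(dT) RT → PCR, 6-FAM primer extension, HpaI cut → capillary electrophoresis; activity fitted both directions against DMSO.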

The nature of assay [12]: ATG_PXRE_CIS: Attagene CIS-FACTORIAL HepG2 Assay for human Pregnane X Receptor Element (PXRE) (AID 2282957). As to conditions: HepG2 Attagene CIS-FACTORIAL PXRE reporter, mRNA; actives raise or lower the signal. Summed up: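 HepG2 cells transiently transfected with cis-element-driven multiplexed reporter units; after 24 h chemical exposure, reporter mRNA measured by RT-PCR, 6-FAM labelling, HpaI digestion and capillary electrophoresis. Bidirectional fitting relative to DMSO.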

Assay [13] is described as follows: ATG_PPRE_CIS: Attagene CIS-FACTORIAL HepG2 Assay for human Peroxisome Proliferator-activated Response Element (PPRE) (AID 2282958). Conditions: HepG2 PPRE cis-element reporter, Attagene transcription factor profiling; actives raise or lower the signal. The essentials: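 After human HepG2 hepatoma cells were transiently transfected with cis-promoter reporter constructs, they were exposed to test chemicals for 24 hours. Reporter RNA was then reverse-transcribed, PCR-amplified, FAM-labeled, HpaI-digested and quantified by capillary electrophoresis.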

The nature of assay [14]: ATG_RORE_CIS: Attagene CIS-FACTORIAL HepG2 Assay for human RAR-related Orphan Receptor Element (RORE) (AID 2282959). As to conditions: HepG2 Attagene cis-factorial RORE reporter, mRNA; actives raise or lower the signal. The essentials: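 Measured here: transcript induction of a cis-regulated reporter in HepG2 cells transiently transfected via FuGene 6. After 24 h, RNA was processed by RT-PCR and fluorescent capillary electrophoresis; DMSO defined baseline activity.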

Assay [15] in a line: ATG_Sox_CIS: Attagene CIS-FACTORIAL HepG2 Assay for human SRY-box transcription factor (SOX) (AID 2282960). As to conditions: HepG2 Attagene cis-factorial SOX reporter, mRNA; actives raise or lower the signal. Summed up:
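Using transiently transfected HepG2 cells, reporter transcription driven by cis elements was assessed 24 h after dosing. Signal was fluorescence of capillary-separated RT-PCR products, with DMSO defining baseline activity.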

Assay [16] deals with Transcription factor Sp1 (Homo sapiens) (UniProt P08047). As to the kind of experiment: ATG_Sp1_CIS: Attagene CIS-FACTORIAL HepG2 Assay for human Specificity Protein 1 (Sp1) (AID 2282961). As to conditions: HepG2 Sp1 cis-reporter transcription, actives raise or lower the signal. Summed up:
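After transient transfection of HepG2 cells with cis-promoter reporter units and 24 h chemical treatment, reporter transcripts were quantified by RT-PCR and capillary electrophoresis fluorescence. Gain- and loss-of-signal fitted against DMSO.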

Assay [17] is described as follows: ATG_SREBP_CIS: Attagene CIS-FACTORIAL HepG2 Assay for human Sterol Regulatory Element Binding (SREBP) (AID 2282962). Conditions: HepG2 Attagene cis-factorial SREBP reporter, mRNA; actives raise or lower the signal. Summed up:
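Transfected HepG2 (cis-regulated reporter library, endogenous TFs) → compound 24 h → total RNA → oligo(dT) RT → reporter-specific PCR → FAM primer extension, HpaI cut → CE fluorescence. Fit bidirectional vs DMSO.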

In assay [18] the target is Signal transducer and activator of transcription 3 (Homo sapiens) (UniProt P40763). Kind of assay: ATG_STAT3_CIS: Attagene CIS-FACTORIAL HepG2 Assay for human Signal Transducer and Activator of Transcription 3 (STAT3) (AID 2282963). As to conditions: HepG2, Attagene cis-factorial STAT3 reporter transcription; actives raise or lower the signal. Summed up: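 HepG2 cells transiently transfected with cis-element-driven multiple reporter transcription units; after 24 h chemical exposure, reporter mRNA measured by RT-PCR, 6-FAM primer-extension labelling, HpaI digestion and capillary electrophoresis. Bidirectional fitting versus DMSO baseline.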

Assay [19] can be described thus: ATG_TA_CIS: Attagene CIS-FACTORIAL HepG2 Assay for human TA Basal Promoter (AID 2282964). Conditions: HepG2 Attagene CIS-factorial TA basal promoter reporter; actives raise or lower the signal. The essentials: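 Transfected HepG2, 24 h compound exposure; RNA → RT-PCR → FAM primer extension → HpaI cut → CE fluorescence. Gain/loss-of-signal fitted against DMSO negative control. Background-control readout.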

Assay [20] in a line: ATG_TCF_b_cat_CIS: Attagene CIS-FACTORIAL HepG2 Assay for human T-Cell-Factor with beta-catenin (TCF/b-cat) (AID 2282965). As to conditions: HepG2 TCF/beta-catenin cis-reporter transcription, actives raise or lower the signal. The essentials:
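HepG2 cells transiently transfected with multiple cis-promoter-regulated reporter transcription units, so endogenous transcription factor activity is measured. Reporter mRNA read 24 hours after dosing by RT-PCR, fluorescent labelling and capillary electrophoresis; bidirectional fitting against DMSO.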

Chain of Signal transducer and activator of transcription 3 (Homo sapiens) (P40763 whole entry, looked up): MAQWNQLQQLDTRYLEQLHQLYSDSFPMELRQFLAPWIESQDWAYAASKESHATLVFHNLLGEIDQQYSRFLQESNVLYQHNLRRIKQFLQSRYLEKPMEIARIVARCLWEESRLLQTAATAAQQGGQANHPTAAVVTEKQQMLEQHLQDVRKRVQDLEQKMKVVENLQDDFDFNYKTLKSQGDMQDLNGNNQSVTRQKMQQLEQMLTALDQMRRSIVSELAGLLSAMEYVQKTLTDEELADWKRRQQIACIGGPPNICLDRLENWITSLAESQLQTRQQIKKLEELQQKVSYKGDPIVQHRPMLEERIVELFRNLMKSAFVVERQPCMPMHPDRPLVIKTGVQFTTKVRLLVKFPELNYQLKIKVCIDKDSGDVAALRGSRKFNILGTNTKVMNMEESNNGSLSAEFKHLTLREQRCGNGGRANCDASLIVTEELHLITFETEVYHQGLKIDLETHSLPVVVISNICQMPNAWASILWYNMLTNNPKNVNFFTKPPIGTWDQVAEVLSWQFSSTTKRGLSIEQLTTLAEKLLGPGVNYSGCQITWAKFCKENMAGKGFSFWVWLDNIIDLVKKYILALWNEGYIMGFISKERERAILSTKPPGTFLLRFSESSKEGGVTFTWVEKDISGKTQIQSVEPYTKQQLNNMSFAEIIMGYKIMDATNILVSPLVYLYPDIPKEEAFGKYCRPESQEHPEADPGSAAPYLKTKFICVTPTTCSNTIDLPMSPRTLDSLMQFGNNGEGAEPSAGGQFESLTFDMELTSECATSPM
Chain of Hepatocyte nuclear factor 6 (Homo sapiens) (Q9UBC0 whole entry, looked up, the tested form may be a part): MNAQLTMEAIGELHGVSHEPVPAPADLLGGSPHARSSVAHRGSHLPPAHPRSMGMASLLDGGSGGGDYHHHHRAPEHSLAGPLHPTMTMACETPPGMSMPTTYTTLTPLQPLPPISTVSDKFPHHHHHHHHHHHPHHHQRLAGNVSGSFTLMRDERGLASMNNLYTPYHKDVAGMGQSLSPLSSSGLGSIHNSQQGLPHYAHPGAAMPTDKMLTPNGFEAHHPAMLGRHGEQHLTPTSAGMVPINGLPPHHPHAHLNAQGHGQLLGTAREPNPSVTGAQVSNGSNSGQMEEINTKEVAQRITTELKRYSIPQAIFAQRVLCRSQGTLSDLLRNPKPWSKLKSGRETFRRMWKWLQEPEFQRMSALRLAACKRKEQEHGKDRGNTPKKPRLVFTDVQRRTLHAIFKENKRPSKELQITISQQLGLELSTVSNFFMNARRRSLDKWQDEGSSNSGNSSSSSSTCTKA
Chain of Hypoxia-inducible factor 1-alpha (Homo sapiens) (Q16665 whole entry, looked up): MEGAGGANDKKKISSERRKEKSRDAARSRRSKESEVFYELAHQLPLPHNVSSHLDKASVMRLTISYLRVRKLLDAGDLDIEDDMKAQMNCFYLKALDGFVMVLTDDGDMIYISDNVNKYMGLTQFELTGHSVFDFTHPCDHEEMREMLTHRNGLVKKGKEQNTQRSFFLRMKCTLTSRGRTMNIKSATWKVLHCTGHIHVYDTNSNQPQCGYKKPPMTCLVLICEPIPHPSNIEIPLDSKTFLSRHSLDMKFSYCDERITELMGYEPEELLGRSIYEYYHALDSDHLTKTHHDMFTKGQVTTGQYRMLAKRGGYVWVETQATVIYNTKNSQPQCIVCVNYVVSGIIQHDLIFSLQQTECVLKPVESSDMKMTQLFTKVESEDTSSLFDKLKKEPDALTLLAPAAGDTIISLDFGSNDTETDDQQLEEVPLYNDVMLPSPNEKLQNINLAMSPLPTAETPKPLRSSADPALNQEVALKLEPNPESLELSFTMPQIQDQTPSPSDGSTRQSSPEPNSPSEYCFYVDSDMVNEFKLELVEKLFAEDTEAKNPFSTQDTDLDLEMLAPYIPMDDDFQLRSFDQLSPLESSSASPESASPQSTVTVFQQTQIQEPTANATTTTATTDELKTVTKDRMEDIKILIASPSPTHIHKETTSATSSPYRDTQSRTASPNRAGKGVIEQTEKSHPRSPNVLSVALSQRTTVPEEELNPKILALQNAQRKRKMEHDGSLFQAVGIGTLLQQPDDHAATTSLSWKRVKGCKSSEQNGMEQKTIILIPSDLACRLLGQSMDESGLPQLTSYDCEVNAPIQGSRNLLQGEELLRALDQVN
Chain of Heat shock factor protein 1 (Homo sapiens) (Q00613 whole entry, looked up, the tested form may be a part): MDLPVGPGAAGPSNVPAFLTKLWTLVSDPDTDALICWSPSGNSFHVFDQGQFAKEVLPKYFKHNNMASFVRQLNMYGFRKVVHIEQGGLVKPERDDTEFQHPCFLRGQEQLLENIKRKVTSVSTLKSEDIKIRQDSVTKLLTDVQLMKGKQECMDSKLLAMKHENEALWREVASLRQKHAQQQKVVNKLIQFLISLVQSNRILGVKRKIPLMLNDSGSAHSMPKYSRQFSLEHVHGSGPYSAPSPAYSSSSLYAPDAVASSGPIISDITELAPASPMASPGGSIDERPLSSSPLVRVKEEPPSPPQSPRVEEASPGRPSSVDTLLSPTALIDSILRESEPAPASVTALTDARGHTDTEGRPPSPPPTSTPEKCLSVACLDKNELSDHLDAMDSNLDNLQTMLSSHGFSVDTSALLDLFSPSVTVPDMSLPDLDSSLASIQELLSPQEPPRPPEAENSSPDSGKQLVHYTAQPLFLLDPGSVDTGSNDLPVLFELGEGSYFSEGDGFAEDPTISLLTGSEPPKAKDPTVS
Chain of Transcription factor Sp1 (Homo sapiens) (P08047 whole entry, looked up): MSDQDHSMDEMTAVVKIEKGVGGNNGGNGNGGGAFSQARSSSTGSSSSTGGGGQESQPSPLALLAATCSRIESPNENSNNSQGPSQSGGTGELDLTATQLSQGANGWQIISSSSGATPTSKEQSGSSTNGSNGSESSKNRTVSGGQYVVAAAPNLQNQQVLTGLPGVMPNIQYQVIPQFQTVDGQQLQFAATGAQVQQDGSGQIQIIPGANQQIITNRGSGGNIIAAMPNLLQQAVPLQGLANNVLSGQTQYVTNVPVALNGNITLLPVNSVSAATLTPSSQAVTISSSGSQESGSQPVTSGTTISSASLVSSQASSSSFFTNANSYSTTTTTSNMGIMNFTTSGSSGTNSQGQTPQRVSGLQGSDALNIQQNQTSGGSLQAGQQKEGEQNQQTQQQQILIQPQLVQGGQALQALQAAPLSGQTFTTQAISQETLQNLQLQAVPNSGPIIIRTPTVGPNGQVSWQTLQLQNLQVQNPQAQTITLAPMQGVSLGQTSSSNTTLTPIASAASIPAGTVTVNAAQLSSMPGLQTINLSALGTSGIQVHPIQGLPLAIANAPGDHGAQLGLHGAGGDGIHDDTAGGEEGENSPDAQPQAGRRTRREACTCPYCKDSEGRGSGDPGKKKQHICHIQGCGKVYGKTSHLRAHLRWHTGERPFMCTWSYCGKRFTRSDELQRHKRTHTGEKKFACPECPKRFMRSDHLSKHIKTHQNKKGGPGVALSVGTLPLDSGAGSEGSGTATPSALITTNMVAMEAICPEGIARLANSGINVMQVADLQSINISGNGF
Chain of Paired box protein Pax-6 (Homo sapiens) (P26367 whole entry, looked up): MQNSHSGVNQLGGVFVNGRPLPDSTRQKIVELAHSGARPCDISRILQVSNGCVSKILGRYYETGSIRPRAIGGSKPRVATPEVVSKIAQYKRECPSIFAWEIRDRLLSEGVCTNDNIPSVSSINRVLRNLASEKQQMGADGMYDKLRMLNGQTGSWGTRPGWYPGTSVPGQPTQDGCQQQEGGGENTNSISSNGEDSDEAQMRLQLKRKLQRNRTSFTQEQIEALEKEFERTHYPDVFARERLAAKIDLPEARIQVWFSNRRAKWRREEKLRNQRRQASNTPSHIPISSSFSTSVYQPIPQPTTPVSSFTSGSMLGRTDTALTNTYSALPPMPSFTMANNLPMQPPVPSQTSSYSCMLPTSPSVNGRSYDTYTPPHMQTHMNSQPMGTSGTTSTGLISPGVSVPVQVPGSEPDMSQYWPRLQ

On to `CN1CSC(=S)N(C)C1`, for which the call in [1], in assay [2], in [3], in assay [4], in assay [5] and in assay [6] was inactive. Moreover, the call in [7], in assay [8], in assay [10], in assay [11], in assay [12] and in assay [14] was inactive. Further, the result in [15], in assay [17], in assay [18], in assay [19] and in assay [20] was inactive. The AC50 in assay [9] is 50 µM (active); in assay [13], 10.3 µM (active); in assay [16], 50 µM (active).

For `CCS(=O)(=O)c1cccnc1S(=O)(=O)NC(=O)Nc1nc(OC)cc(OC)n1`, the result in [1], in assay [2], in assay [3], in [4], in assay [5] and in assay [6] was inactive. In addition, the call in assay [7], in assay [8], in assay [9], in [10], in assay [11] and in assay [12] was inactive. For the same compound, the outcome in assay [13], in assay [14], in assay [15], in assay [16], in assay [17] and in assay [18] was inactive. Further, the compound was classed as inactive in assay [19] and in assay [20]. Also, the AC50 in assay [12] is 60.5 µM (active).

As to `N#Cc1c(Cl)c(Cl)c(Cl)c(C#N)c1Cl`, the compound was classed as inactive in [1], in [2], in assay [3], in [4], in assay [5] and in [6]. For the same compound, the result in [7], in [8], in assay [9], in assay [10], in [11] and in assay [13] was inactive. Moreover, the call in assay [14], in assay [15], in assay [16], in [17], in [18] and in assay [19] was inactive. The result in assay [20] was inactive. Further, the AC50 in assay [12] was 0.121 µM (active).

As a reminder, the AC50 is the midpoint of the concentration-response curve, whichever way the signal moves.
